Screening data deposited in PubChem by The Scripps Research Institute Molecular Screening Center.
A selection: hits, their analogues and other compounds. The true share with any hit is near 3.5%.
FBW7 act: activators of human E3 ligase FBW7; AlphaScreen FBW7–phospho-cyclin E peptide binding, activator screen; normalized activity (activation), % at 26.1 µM; hit rate 0.13% among 650,000; in the data active means normalized activity above about 1.9%;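 further: purified mutant Fbw7 with reduced substrate affinity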
Target sequence (Q969H0 whole entry, looked up): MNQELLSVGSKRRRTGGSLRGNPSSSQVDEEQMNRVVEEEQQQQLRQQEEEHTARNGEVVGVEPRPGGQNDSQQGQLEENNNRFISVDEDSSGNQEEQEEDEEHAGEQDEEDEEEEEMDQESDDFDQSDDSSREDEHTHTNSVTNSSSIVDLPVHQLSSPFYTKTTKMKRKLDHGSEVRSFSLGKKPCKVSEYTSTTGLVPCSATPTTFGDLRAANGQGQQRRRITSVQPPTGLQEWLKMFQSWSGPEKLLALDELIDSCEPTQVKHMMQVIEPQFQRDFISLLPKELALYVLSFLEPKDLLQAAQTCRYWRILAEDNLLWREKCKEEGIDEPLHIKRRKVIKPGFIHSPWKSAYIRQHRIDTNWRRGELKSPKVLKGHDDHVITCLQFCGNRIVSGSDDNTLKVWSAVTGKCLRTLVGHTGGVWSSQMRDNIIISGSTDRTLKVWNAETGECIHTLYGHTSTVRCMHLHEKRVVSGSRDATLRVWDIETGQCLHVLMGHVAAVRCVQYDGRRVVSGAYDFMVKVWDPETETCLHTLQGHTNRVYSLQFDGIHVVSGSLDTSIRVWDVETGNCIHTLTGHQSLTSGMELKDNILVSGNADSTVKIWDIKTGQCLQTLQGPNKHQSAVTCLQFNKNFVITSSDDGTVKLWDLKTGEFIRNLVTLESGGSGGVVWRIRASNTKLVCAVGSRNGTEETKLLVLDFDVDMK
TEAD-YAP inh: TEAD-YAP interaction inhibition; HEK-TIYL cells, TEAD-Gal4/YAP UAS-luciferase luminescence; inhibition, % at 9.12 µM; hit rate 1.4% among 640,000; in the data active means inhibition above about 32%;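 further: 0% = median of test compound wells and 100% = reference inhibitor wells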
MITF inh: inhibitors of human MITF; inhibition, % at 2.6 µM; AlphaScreen MITF homodimerization, bead proximity signal; hit rate 0.91% among 650,000; O75030; in the data active means inhibition above about 50%;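 further: 0% = vehicle wells with protein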
GPR151 ag: human GPR151 activation | hit rate 1% among 650,000 | activation, % at 11.2 µM | Q8TDV0 | AID 1508602 | PathHunter beta-arrestin GPR151 cells, luminescence; in the data active means activation above about 4.9%;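 further: 0% = median of compound wells and 100% = cells with positive control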
MITF confirm: human MITF inhibition, confirmation | hit rate 16% among 4,700 | shares compounds with MITF inh | inhibition, % at 2.6 µM | AlphaScreen MITF homodimerization, biotin/His-MITF beads;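 active means inhibition above a cutoff derived from the DMSO control wells, cut at about 28% in these data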;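 further: 0% = MITF dimer wells with DMSO only; inhibitors lower the bead chemiluminescence by keeping MITF from dimerizing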
AlphaScreen DR: AlphaScreen optical interference, dose response counter-screen; shares compounds with MITF inh; AlphaScreen optical interference counterscreen, cell-free; IC50, µM; hit rate 6% among 480; call rule not given here
AlphaScreen intf2: optically interferes with AlphaScreen signal. shares compounds with MITF inh. LysRS AlphaScreen counterscreen, signal interference, triplicate. inhibition, % at 2.6 µM. hit rate 7.6% among 4,700. AID 1259376;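 active means inhibition above a cutoff derived from the DMSO control wells, cut at about 30% in these data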
* hit, by the source's call; nt = no result shown.

SMILES	FBW7 act	TEAD-YAP inh	MITF inh	GPR151 ag	MITF confirm	AlphaScreen intf2	others
O=C(CSc1nc2ccsc2c(=O)n1-c1ccccc1)Nc1ccccc1Cl	0	7	2	1	nt	nt
COC(=O)CCNC(=O)NC(CCC(C)C)c1c(-n2cccc2)sc2c1CCN(C)C2 (stereo not drawn)	0	-6	-3	2	nt	nt
O=C(Cn1c(-c2ccccn2)nc2ccccc21)N1CCCCC1	1	2	1	-3	nt	nt
COc1cc(OC)c(OC)cc1CN1CCN(Cc2cc(OC)c3c(c2)OCO3)CC1	0	4	59*	-1	-8	-6
Cc1cc(N2C(=O)c3ccc(C(=O)N4CCCCC4C)cc3C2=O)no1 (stereo not drawn)	0	6	11	2	nt	nt
C=CCc1ccccc1OCCCNCCOC	0	2	59*	3	1	12
COc1ccc(CN2CCN(CCOc3ccccc3)CC2)c(OC)c1OC	0	0	72*	-1	2	10
COc1ccc(Cl)cc1C(=O)Nc1ccc(OCC(=O)N2CCOCC2)cc1	0	1	0	1	nt	nt
COc1ccccc1C1CC(c2ccc(C(C)C)cc2)Nc2nnnn21 (stereo not drawn)	0	-4	3	-1	nt	nt
CC(=O)c1cccc(NC(=O)c2cn(Cc3cccc(F)c3)nc2OCc2cccc(F)c2)c1	0	-1	5	1	nt	nt
CCOC(=O)c1[nH]c(C)c(C(=O)Nc2ccccc2)c1C	0	-14	3	0	nt	nt
COc1ccc(CCNCC(=O)Nc2ccccc2N2CCCCC2)cc1	0	-4	61*	0	9	16
COc1ccc(Br)cc1CN1CCCC(C(=O)N2CCCCC2)C1 (stereo not drawn)	0	6	84*	0	9	19
NS(=O)(=O)c1ccc(CCNC(=O)CNS(=O)(=O)c2cccs2)cc1	0	6	80*	-1	-5	5
Fc1ccc(N2CCN(Cc3ccccn3)CC2)cc1	0	0	63*	1	14	42*
CCN(CC)C(=O)c1sc(NC(=O)c2ccco2)c(C(=O)OC(C)C)c1C	0	-4	-2	1	nt	nt
Cc1cc(C(=O)N2CCN(CC(=O)c3cccs3)CC2)no1	0	-4	61*	0	7	12
COc1ccc(CCNc2cc(C)nc(-c3csc4ccccc34)n2)cc1	0	-52	3	-1	nt	nt
Cc1cccc(-n2nc([N+](=O)[O-])c(=Nc3ccc(F)cc3)n2O)c1	0	-15	72*	-1	9	6
O=C1c2ccccc2NC(c2ccncc2)N1c1ccccc1Cl (stereo not drawn)	0	4	12	0	nt	nt
Clc1ccccc1CN1CCN(CC2CC3C=CC2C3)CC1 (stereo not drawn)	0	5	74*	0	-5	2
Fc1cccc(CN2CCN(Cc3ccccn3)CC2)c1	0	-6	71*	0	11	25
O=C(CC1(O)C(=O)Nc2ccc([N+](=O)[O-])cc21)c1ccccc1 (stereo not drawn)	0	1	69*	3	-3	-3
NC(=O)COc1ccc2c(C(F)(F)F)cc(=O)oc2c1	0	12	54*	-1	-23	15
CCc1ccc(NC(=O)CNCC(C)O)cc1 (stereo not drawn)	0	-9	56*	2	-16	0
SMILES	FBW7 act	TEAD-YAP inh	MITF inh	GPR151 ag	MITF confirm	AlphaScreen intf2	others
COc1ccc(-c2nc3ccccc3c(=O)n2OC(=O)c2ccccc2Cl)cc1OC	0	-13	3	-1	nt	nt
Cc1ncc(CO)c(/C=N/NC(=S)Nc2ccc(Cl)cc2)c1O	0	9	64*	0	-15	21
Cc1cc(C)n2nc(C(=O)Nc3ccc(Br)c(C)c3)nc2n1	1	-48	51*	-2	-7	-8
COc1ccc(N2CCN(C(=O)CN(c3cccc(C)c3C)S(C)(=O)=O)CC2)cc1	0	7	7	0	nt	nt
COc1ccc(N2CC(CNC(=O)Cc3ccc(F)cc3)CC2=O)cc1 (stereo not drawn)	0	4	55*	-1	-16	-3
CCOC(=O)c1c(N)n(C(C)CO)c2nc3ccccc3nc12 (stereo not drawn)	0	14	53*	0	14	15
O=[N+]([O-])c1ccccc1S(=O)(=O)N1CCN(Cc2ccc(Cl)cc2)CC1	0	4	73*	-1	16	13
C=CCN=c1scc(-c2ccco2)n1/N=C/c1ccc(OC)c(OC)c1OC	0	-8	15	0	nt	nt
Cn1cccc1CN1CCN(Cc2ccco2)CC1	0	-10	69*	1	2	10
Nc1nnnn1/N=C/c1ccc(-c2ccc(F)c(Cl)c2)o1	0	0	83*	-1	7	15
COc1ccc(CN2CCC(N3CCN(c4ccccc4)CC3)CC2)cc1OC	0	19	56*	-2	-6	-10
CN1CCN(CCCOc2cccc(C(C)(C)C)c2)CC1	0	-7	10	-2	nt	nt
COc1ccc(CN2CCC(C(=O)N3CCOCC3)CC2)c(OC)c1	0	-8	56*	1	11	7
CCN1CCN(CCCCOc2ccc(C)cc2C)CC1	0	-5	59*	0	3	8
COc1cc(OC)c(OC)cc1CN1CCN(Cc2cccn2C)CC1	-1	-4	63*	-1	13	18
CC1=C(C(=O)Nc2ccc(F)cc2F)C(c2ccc3c(c2)OCO3)C2=C(CCCC2=O)N1 (stereo not drawn)	0	-3	11	-1	nt	nt
O=C(c1ccccc1F)N1CCN(Cc2ccc(Cl)cc2)CC1	0	18	56*	-2	13	11
Cc1ccc(S(=O)(=O)NC2=NCN(CCN3CCOCC3)CN2)cc1	0	-9	-1	-1	nt	nt
CN1CCN(CC(=O)Nc2c3c(nc4ccccc24)N(C)CC3)CC1	0	7	79*	0	-8	-3
CCOc1cc(C=O)cc(I)c1OS(=O)(=O)c1ccccc1	0	-6	-5	-1	nt	nt
COC(=O)c1ccccc1Nc1nc(C)cc(C)n1	0	5	0	3	nt	nt
CC(C(=O)Nc1ccccc1-c1ccccc1)N1CCCC1 (stereo not drawn)	0	1	75*	0	13	19
O=C(Nc1nc2ccc(Cl)cc2s1)c1cccc(Oc2ccccc2)c1	0	-1	74*	1	1	7
COc1cccc(OC)c1OCCCN1CC(C)OC(C)C1 (stereo not drawn)	0	6	62*	1	7	10
CC(=O)Nc1ccccc1NC(=O)CSc1ccc(C)cc1	0	17	-18	2	nt	nt
